ELG1 repair inh: qHTS screen for small molecules that inhibit ELG1-dependent DNA repair in human embryonic kidney (HEK293T) cells expressing luciferase-tagged ELG1 | HEK293T ELG1-luciferase reporter, luminescence, 16 h; DNA damage induced by 5-fluorouridine | Potency, µM (series often up to 46.1 µM), inactives show at the highest dose activity change, negative = inhibition, hits mostly inhibitors | 330,000 tested, 2.3% active; also: potency is read from the fitted curve at half-maximal effect; nearly all actives have a fitted effect of over 55% in size
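Reporter activity after DNA damage by 5-fluorouridine is monitored. Compound-treated cells incubate 16 hr at 37 °C, then ONE-Glo is added for 30 min before luminescence reading.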
Gal4-VP16 FLuc: VP16 counterscreen qHTS for inhibitors of ROR gamma transcriptional activity. Drosophila S2 Gal4-VP16 UAS-luciferase, luminescence, 20 h. Potency, µM (top dose mostly 53.6 µM), for inactives: top-dose activity, negative = inhibition, most hits filed as inhibitors. 310,000 tested, 3.5% active. AID 2546, 2010;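 also: Gal4-VP16 expression switched on by copper sulfate through the metallothionein promoter; potency is read from the fitted curve at half-maximal effect; nearly all actives have a fitted effect of over 50% in size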
TDP1 cell noCPT: qHTS for Inhibitors of human tyrosyl-DNA phosphodiesterase 1 (TDP1): qHTS in cells in absence of CPT; DT40 Tdp1-/- hTDP1 cells, no CPT, ATP luminescence, 48 h; Potency, µM (doses to about 46.2 µM), without a hit: at the top dose activity change, negative = growth inhibition, actives largely listed as inhibitors; 420,000 tested, 15% active; AID 686978, 2013; also: potency is read from the fitted curve at half-maximal effect; nearly all actives have a fitted effect of over 55% in size
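Stably hTDP1-transfected Tdp1-null chicken DT40 cells were treated with library compounds minus camptothecin and grown for at least 48 hr at 37 °C, after which cellular ATP was quantified by luminescence.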
RORgamma inh: qHTS for inhibitors of ROR gamma transcriptional activity. Nuclear receptor ROR-gamma (Mus musculus), P51450. Drosophila S2 Gal4-RORgamma UAS-luciferase reporter, 20 h. Potency, µM (top dose mostly 53.6 µM), for the others: top-dose activity change, negative = inhibition, most hits filed as inhibitors. 310,000 tested, 5.4% active. AID 2551, 2010; also: potency is read from the fitted curve at half-maximal effect; nearly all actives have a fitted effect of over 60% in size
Target sequence (P51450 whole entry, looked up, the tested form may be a part): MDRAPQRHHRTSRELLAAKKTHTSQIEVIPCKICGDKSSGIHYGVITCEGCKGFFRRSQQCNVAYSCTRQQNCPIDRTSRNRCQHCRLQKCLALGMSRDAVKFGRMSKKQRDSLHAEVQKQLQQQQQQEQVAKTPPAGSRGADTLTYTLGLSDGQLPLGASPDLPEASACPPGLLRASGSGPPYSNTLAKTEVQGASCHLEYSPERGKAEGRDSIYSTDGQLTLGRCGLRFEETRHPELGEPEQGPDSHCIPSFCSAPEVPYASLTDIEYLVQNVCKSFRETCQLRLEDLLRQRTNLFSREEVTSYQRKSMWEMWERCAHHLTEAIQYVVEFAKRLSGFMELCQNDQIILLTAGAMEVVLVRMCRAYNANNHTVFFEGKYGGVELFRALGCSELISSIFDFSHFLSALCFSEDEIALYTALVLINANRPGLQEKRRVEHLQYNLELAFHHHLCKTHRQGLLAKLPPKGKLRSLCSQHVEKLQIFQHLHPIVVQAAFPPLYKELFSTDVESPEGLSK
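Luciferase reporter read in Schneider cells carrying Gal4-RORγ (mouse) and UAS-Photinus luciferase; cells given compound 1 h before 700 uM copper sulfate induction, then incubated 20 h at ambient temperature.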
TDP1 cell CPT: qHTS for Inhibitors of human tyrosyl-DNA phosphodiesterase 1 (TDP1): qHTS in cells in presence of CPT; chicken DT40 Tdp1-/-;hTDP1 cells + 20 nM CPT, ATP luminescence, 48 h; Potency, µM (series often up to 46.2 µM), for the others: at the top dose activity change, negative = growth inhibition, hits mostly inhibitors; 420,000 tested, 12% active; AID 686979, 2013; also: potency is read from the fitted curve at half-maximal effect; nearly all actives have a fitted effect of over 55% in size
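Chicken DT40 Tdp1-/- cells complemented with human TDP1, 400 cells/well, exposed to compounds plus 20 nM camptothecin for at least 48 h at 37 C; viability read as ATP content by CellTiter-Glo luminescence.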
IL-1B inflam inh: qHTS for Inhibitors of Inflammasome Signaling: IL-1-beta AlphaLISA Primary Screen; THP-1 LPS/ATP IL-1B secretion, AlphaLISA, 16 h; stronger effect = lower value; activity change, % at 57.5 µM; 360,000 tested, 4.7% active; AID 743279, 2014; in the data active = activity change below about -50%; inconclusive = mostly about -30% to -49%
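Secreted IL-1B measured by AlphaLISA bead assay after 16 h compound exposure of THP-1 cells; compounds (final up to 57.5 uM) added 1 h before LPS (250 ng/mL) and ATP (1.25 mM) stimulation; lower signal means less secretion.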
* = called active by the depositor; i = inactive; u = inconclusive; x = no result shown; [ ] = remark or other dose. In the library only some 21% were active in any assay of this set; here they are far more common. Unless noted, calls follow the shape of the dose curve; as a rule, active = well fitted curve in the direction sought with a large enough effect; inconclusive = small, poorly fitted or top-dose-only effect, or another doubt; inactive = no such curve, though single readings can be large; an effect the other way counts as inactive or inconclusive. % is scaled to controls: 0 for no effect and ±100 for the full control effect.

SMILES	ELG1 repair inh	Gal4-VP16 FLuc	TDP1 cell noCPT	RORgamma inh	TDP1 cell CPT	IL-1B inflam inh
O=C(CSc1nnc(-c2ccccn2)n1Cc1ccco1)c1ccccc1	-1%	11%	u	16%	u	-8
COc1ccc(N(CC(=O)Nc2cccc(C)c2)S(=O)(=O)c2c(C)noc2C)cc1	-14%	7%	2.9µM*	13%	u	8
CC(O)(c1cccc(F)c1)c1nc(-c2csc3ccccc23)cs1 (stereo not given)	x	x	u	x	u	34
O=[N+]([O-])c1ccc(CSc2ccc(S(=O)(=O)N3CCOCC3)cn2)cc1	u	x	u	x	u	-64*
O=C(/C=C/c1ccc([N+](=O)[O-])cc1)N(c1ccccn1)C1CCCCC1	15%	-4%	u	-2%	u	-10
COc1cccc(C(=O)NC(=S)Nc2ccccc2N2CCOCC2)c1	1%	6.3µM*	u	4µM*	u	-7
COC1C=COC2(C)Oc3c(C)c(O)c4c(O)c(c(CN5CCN(C)CC5)c(O)c4c3C2=O)NC(=O)C(C)=CC=CC(C)C(O)C(C)C(O)C(C)C(OC(C)=O)C1C (stereo not given)	x	x	21µM*	x	23µM*	-6
O=C(CNC(=O)c1ccccc1)N/N=C/c1ccccc1Cl	13%	-4%	14%	8%	1%	-18
COc1ccc(NC(=O)c2cc(C(C)=O)n3ccccc23)cc1	x	x	u	x	-61%	x
COc1ccc(S(=O)(=O)Nc2cccc3c2O[C@H](CN(C)Cc2ccccc2)[C@@H](C)CN([C@H](C)CO)C3=O)cc1	u	x	u	x	u	-5
COc1ccccc1C1CN(Cc2cccc3c2OCO3)Cc2ccccc2O1 (stereo not given)	x	x	-18%	x	-124%[9.04 µM]	x
CCCNC(=O)C(=O)N/N=C/c1cccs1	u	1%	1%	17%	-12%	-5
O=C1CC(c2cccc(Cl)c2)Cc2nc(N3CCN(c4ccccc4)CC3)ncc21 (stereo not given)	2%	-16%	-4%	8%	-3%	9
CCOC(=O)C1CCN(c2ncnc3c2c(-c2ccccc2)cn3-c2ccc(Cl)cc2)CC1	x	x	u	x	-9%	x
CCN(CC)c1ccc(/C=C/C(=O)C2C(=O)C=C(C)OC2=O)cc1 (stereo not given)	u	u	u	13µM*	12%	-16
COc1ccc(C(=O)Nc2cccc(OCc3cc(=O)n4c5c(sc4n3)CCCC5)c2)cc1OC	x	x	u	x	-6%	x
COc1cc(Cl)c(C)cc1NC(=O)CCCN1C(=O)C(c2ccccc2)Oc2cccnc21 (stereo not given)	x	x	21µM*	x	26µM*	x
O=C(c1ccncc1)N1CCC2(CC1)CN(c1ccccn1)C2	x	7%	u	-2%	u	x
O=C(NC(=S)N1CCCCC1)C12CC3CC(CC(C3)C1)C2	3%	13µM*	u	7.1µM*	-5%	-18
CCOc1ccc(C(=O)COC(=O)c2cc([N+](=O)[O-])ccc2N2CCOCC2)cc1	-26%	x	u	x	u	47
Nc1[nH]ncc1S(=O)(=O)c1ccccc1	-4%	2%	-18%	3%	-4%	1
CSc1ncc(C(=O)Nc2cccc(Cl)c2)c(C)n1	11%	-4%	u	0%	-11%	8
O=C(Nc1ccc(Cl)cc1N1CCOCC1)C1CCCO1 (stereo not given)	-6%	x	-1%	x	-5%	0
Cc1ccc(-c2nc(N)sc2-c2ccc(C)cc2)cc1	u	u	16µM*	u	u	-25
COc1ccc(C(=O)N(Cc2ccccc2)c2cccc(C)c2)c(OC)c1OC	0%	-9%	u	1%	u	-10
SMILES	ELG1 repair inh	Gal4-VP16 FLuc	TDP1 cell noCPT	RORgamma inh	TDP1 cell CPT	IL-1B inflam inh
CCN(C(=O)c1cn(CC)c(=O)c2cc(OC)c(OC)cc12)c1ccc(C)c(C)c1	x	x	u	x	23µM*	x
CCN(CC)CCNC(=O)C12CC3CC(CC(C3)C1)C2	10%	2%	2%	9%	-1%	-2
Cc1ccc(Cn2c(SCC(=O)N3CC(=O)Nc4ccccc43)nc3ccccc3c2=O)cc1	u	u	u	1.6µM*	u	0
CNCCOc1ccc(Cl)c(Cl)c1	0%	-4%	16µM*	11%	u	-24
COc1ccc(N2CCN(C(=O)Cn3c(=O)[nH]c4ccccc4c3=O)CC2)cc1	3%	1%	x	22%	x	x
Cc1ccc(NC(=O)C(C)Sc2nnc3n2CCCCC3)cc1S(=O)(=O)N1CCOCC1 (stereo not given)	x	x	-26%	x	-7%	1
Cc1ccccc1NC(=O)CCNS(=O)(=O)c1cccc2nsnc12	0%	-9%	-18%	-29%	-10%	-5
COc1ccc(CCNC(=O)CCn2c(=O)c3cccn3c3ccc(F)cc32)c(OC)c1OC	u	0%	8.2µM*	-1%	13µM*	-15
CC(C)(C)NC(=O)CSC(=Nc1cccc(F)c1)NC#N	27%	-14%	u	-28%	u	-97*
CC(=O)Nc1ccc(S(=O)(=O)N2CCN(CC(O)COc3ccc4ccccc4c3)CC2)cc1 (stereo not given)	-20%	u	u	-12%	u	-61*
COC(=O)NC(c1ccc(Cl)cc1)C(C(C)=O)C(=O)OC (stereo not given)	x	-4%[10 µM]	x	-5%[10 µM]	x	x
Cc1cc(C)cc(C(=O)Nc2ccc(-c3cn4cccnc4n3)cc2)c1	x	x	9.2µM*	x	u	x
CCC(CC)=N/N=C/c1c(O)n(CC)c2cc(C3=NNC(=O)CC3)ccc12	21µM*	u	9.2µM*	u	u	-11
O=C(NNC(=S)Nc1ccc(Cl)c(Cl)c1)c1cccc([N+](=O)[O-])c1	3%	-4%	u	-41%	-2%	x
COc1ccc(C(N)CCc2ccc(C)o2)cc1 (stereo not given)	-4%	-5%	18µM*	10%	u	u
COc1ccccc1CNC(=O)CSCc1nc(-c2ccc(OC)c(OC)c2)oc1C	x	x	18µM*	x	u	x

Screening data as filed in PubChem BioAssay.
